Inconclusive results are not listed. The source made the active and inactive calls. Unless noted, calls come from the whole dose curve; as a rule, active = well fitted curve in the direction sought with a large enough effect; inconclusive = small, poorly fitted or top-dose-only effect, or another doubt; inactive = no such curve, though single readings can be large; an effect the other way counts as inactive or inconclusive.
Columns and labels:
[1] = NS1 protein of Zika virus - qHTS assay to identify small molecule inhibitors in human HEK 293 cells (AID 1347053); conditions: HEK293 ZIKV MR766 infection, NS1 TR-FRET, 24 h; series mostly up to 46.1 µM; note: nearly all actives have a fitted effect of over 55% in size
Summary of the method: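 Inhibition of NS1 expression was scored in HEK 293 cells given compound 1 h ahead of MR766 virus (MOI = 0.5). Following 24 h at 37 C, two anti-NS1 antibodies generated a TR-FRET signal, scaled between uninfected and infected controls.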

[2] = qHTS for Inhibitors of the Functional Ribonucleoprotein Complex (vRNP) of Lassa (LASV) Arenavirus: LASV Primary Screen - GLuc reporter signal (AID 1347082; calls by dose curve; tested in HEK293 reporter line; note: nearly all actives have a fitted effect of over 60% in size); conditions: LASV minigenome vRNP, Gaussia luciferase reporter; series mostly up to 57.5 µM
[3] = qHTS for Inhibitors of the Functional Ribonucleoprotein Complex (vRNP) of Lassa (LASV) Arenavirus: Viability assay - alamar blue signal for LASV Primary Screen (AID 1347083; calls by dose curve; tested in HEK293 reporter line; note: nearly all actives have a fitted effect of over 80% in size); conditions: cell viability, alamar blue fluorescence (LASV minigenome counter-screen); series mostly up to 57.5 µM
[4] = qHTS for Inhibitors of the Functional Ribonucleoprotein Complex (vRNP) of Lymphocytic Choriomeningitis Arenaviruses (LCMV): Viability assay - alamar blue signal for LCMV Primary Screen (AID 1347085; calls by dose curve; tested in HEK293 reporter line; note: nearly all actives have a fitted effect of over 80% in size); conditions: alamar blue viability counter-screen, LCMV vRNP screen cells; series mostly up to 57.5 µM
[5] = biological target: Nucleoprotein (Lymphocytic choriomeningitis virus (strain Armstrong)) (UniProt P09992); assay: qHTS for Inhibitors of the Functional Ribonucleoprotein Complex (vRNP) of Lymphocytic Choriomeningitis Arenaviruses (LCMV): LCMV Primary Screen - GLuc reporter signal (AID 1347086; calls by dose curve; note: nearly all actives have a fitted effect of over 70% in size); conditions: LCMV minigenome vRNP cell assay, Gaussia luciferase reporter; series mostly up to 57.5 µM
[6] = qHTS of pediatric cancer cell lines to identify multiple opportunities for drug repurposing: Primary screen for TC32 cells (AID 1347089); conditions: TC32 Ewing sarcoma viability, CellTiter-Glo luminescence, 48 h; series mostly up to 45.8 µM; note: nearly all actives have a fitted effect of over 60% in size
Summary of the method: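 A viability screen of TC32 cells was run over 48 h, with primary MIPE doses spanning 0.78 nM–46 µM and NPC doses 0.59 nM–46 µM. ATP luminescence (CellTiter-Glo) served as the read-out.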

[7] = qHTS of pediatric cancer cell lines to identify multiple opportunities for drug repurposing: Primary screen for DAOY cells (AID 1347090); conditions: DAOY medulloblastoma viability, CellTiter-Glo luminescence, 48 h; series mostly up to 46 µM; note: nearly all actives have a fitted effect of over 55% in size
Summary of the method: (§1)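 Cell viability, CellTiter-Glo luminescence; 500-1,000 cells/well, 8- or 11-point titration, 48 h compound exposure at 37 degrees C, 5% CO2. Controls: DMSO neutral, bortezomib 2.3 µM final as positive.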

[8] = qHTS of pediatric cancer cell lines to identify multiple opportunities for drug repurposing: Primary screen for SJ-GBM2 cells (AID 1347091); conditions: SJ-GBM2 viability, CellTiter-Glo luminescence, 48 h; series mostly up to 46 µM
Summary of the method: as §1

[9] = qHTS of pediatric cancer cell lines to identify multiple opportunities for drug repurposing: Primary screen for A673 cells (AID 1347092); conditions: A673 Ewing sarcoma viability, CellTiter-Glo ATP luminescence, 48 h; series mostly up to 46 µM; note: nearly all actives have a fitted effect of over 45% in size
Summary of the method: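 Titration-based qHTS on A673 cells: MIPE compounds spanned 11 points (0.78 nM to 46 µM final), NPC compounds 8 points (0.59 nM to 46 µM final). Viability after 48 h was measured by ATP luminescence.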

[10] = qHTS of pediatric cancer cell lines to identify multiple opportunities for drug repurposing: Primary screen for SK-N-MC cells (AID 1347093); conditions: SK-N-MC viability, CellTiter-Glo luminescence, 48 h; series mostly up to 46 µM
Summary of the method: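 Metabolically active cells were quantified by ATP-dependent luminescence (CellTiter-Glo, 15 min at room temperature) following 48 h treatment. Cells had been plated at 500-1,000 per well and settled for 5 h beforehand.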

[11] = qHTS of pediatric cancer cell lines to identify multiple opportunities for drug repurposing: Primary screen for BT-37 cells (AID 1347094); conditions: BT-37 viability, CellTiter-Glo luminescence, 48 h; series mostly up to 57.3 µM
Summary of the method: (§2)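 Primary screen of approved and investigational compounds on cells in growth media at 37 degrees C, 5% CO2. MIPE set at 11-point and NPC set at 8-point dilutions; viability scored by ATP-based luminescence at 48 hours.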

[12] = qHTS of pediatric cancer cell lines to identify multiple opportunities for drug repurposing: Primary screen for NB-EBc1 cells (AID 1347095); conditions: NB-EBc1 neuroblastoma viability, CellTiter-Glo luminescence, 48 h; series mostly up to 46 µM
Summary of the method: as §2

[13] = Natriuretic polypeptide receptor (hNpr1) antagonism - Pilot counterscreen GloSensor control cell line (AID 1347045; calls by dose curve); conditions: HEK293 cGMP GloSensor cells, SNP-stimulated luminescence, 20 min; series mostly up to 38.3 µM
Summary of the method: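 HEK293 cells carrying the GloSensor cGMP sensor (GIP/pGS-40F) were loaded with 2% GloSensor reagent for 2 h, exposed to compounds for 30 min, and then stimulated with 50 uM sodium nitroprusside for 20 min at room temperature.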

[14] = biological target: Atrial natriuretic peptide receptor 1 (Homo sapiens) (UniProt P16066); assay: Natriuretic polypeptide receptor (hNpr1) antagonism - Pilot screen (AID 1347049; calls by dose curve;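 note: agonist-evoked cGMP luminescence read 20 min after hNppA addition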); conditions: hNpr1 cells, antagonist mode cGMP read-out; series mostly up to 57.5 µM
Summary of the method: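 Readout is cGMP-driven firefly luciferase luminescence in HEK293 cells carrying hNpr1 and a PDE5-domain GloSensor, read before and 20 min after 0.1 nM hNppA stimulation. Cells had 2% substrate reagent for 2 h and test compound for 30 min.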

[15] = biological target: Atrial natriuretic peptide receptor 2 (Homo sapiens) (UniProt P20594); assay: Natriuretic polypeptide receptor (hNpr2) antagonism - Pilot subtype selectivity assay (AID 1347050; calls by dose curve); conditions: NPR2-expressing cells, cGMP antagonist-mode read-out; series mostly up to 38.3 µM
Summary of the method: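 Pilot selectivity screen against hNpr2: HEK293 cGMP-sensor cells are treated with LOPAC1280 compounds, then with hNppC peptide at 1 nM final. The cGMP-driven luminescence change over 20 min at room temperature is the read-out.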

[16] = biological target: T1, Tyrosine-protein phosphatase non-receptor type substrate 1 (Homo sapiens) + Leukocyte surface antigen CD47 (Homo sapiens) (UniProt P78324+Q08722); assay: CD47-SIRPalpha protein protein interaction - LANCE assay qHTS validation (AID 1347057; active = well fitted curve in the direction sought with a large enough effect in the signal ratio, with a control signal flat, not every such curve was filed as active; the % refers to the signal ratio); conditions: Recombinant CD47-His / biotin-SIRPalpha, TR-FRET ratio; series mostly up to 38.3 µM
Summary of the method: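 First, His-tagged CD47 and Eu-labelled anti-His antibody met the compound for 30 min; next, site-specifically biotinylated SIRPalpha was added for 30 min; finally streptavidin-APC was added before reading the TR-FRET ratio.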

[17] = biological target: T1, Tyrosine-protein phosphatase non-receptor type substrate 1 (Homo sapiens) + Leukocyte surface antigen CD47 (Homo sapiens); assay: CD47-SIRPalpha protein protein interaction - HTRF assay qHTS validation (AID 1347058; active = well fitted curve in the direction sought with a large enough effect in the signal ratio, not every such curve was filed as active; the % refers to the signal ratio;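 note: recombinant soluble extracellular CD47 with His tag and biotinylated SIRPalpha domains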); conditions: TR-FRET HTRF CD47-His / biotin-SIRPalpha binding, ratio 665/615; series mostly up to 38.3 µM
Summary of the method: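 TR-FRET read (Ch1/Ch2 ratio) of soluble extracellular CD47 and Avi-biotinylated SIRPalpha domains in PBS pH 7.4 with 0.05% IGEPAL; 7-point compound titration. Sequential 30 min room-temperature steps; non-biotinylated SIRPalpha as control inhibitor.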

[18] = biological target: T1, Tyrosine-protein phosphatase non-receptor type substrate 1 (Homo sapiens) + Leukocyte surface antigen CD47 (Homo sapiens); assay: CD47-SIRPalpha protein protein interaction - Alpha assay qHTS validation (AID 1347059); conditions: AlphaScreen CD47-His/biotin-SIRPalpha binding, LOPAC; series mostly up to 38.3 µM;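 note: bead proximity luminescence from CD47 binding SIRPalpha after compound preincubation with SIRPalpha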
Summary of the method: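 Binding is measured by AlphaScreen proximity: Ni-NTA acceptor beads capture His-CD47, streptavidin donor beads capture biotin-SIRPalpha. Each of three additions (SIRPalpha with compound, CD47, beads) incubates 30 min at room temperature protected from light.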

[19] = biological target: Parathyroid hormone/parathyroid hormone-related peptide receptor (Homo sapiens) (UniProt Q03431); assay: qHTS for PTHR1 Agonists: Optimization Screen against the NCGC LOPAC library (AID 1347079); conditions: HEK293 GP2 PTHR1 GloSensor cAMP luminescence, 1 h; series mostly up to 57.1 µM;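 note: GloSensor cAMP luminescence in HEK-293 GP2 cells expressing human PTHR1 with IBMX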
Summary of the method: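 Compounds were tested across a qHTS titration. PTHR1-expressing GP2 cells report cAMP rises via GloSensor luminescence after 1 hr compound exposure at 37C with IBMX present.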

[20] = qHTS of pediatric cancer cell lines to identify multiple opportunities for drug repurposing: Primary screen for U-2 OS cells (AID 1347096); conditions: U-2 OS viability, CellTiter-Glo luminescence, 48 h; series mostly up to 46 µM; note: nearly all actives have a fitted effect of over 50% in size
Summary of the method: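 Cells (500-1,000/well) rested 5 h, then received compounds for 48 h; metabolically active cells were measured by CellTiter-Glo luminescence. Final concentrations spanned up to 46 µM (MIPE, 11-point) or 0.59 nM-46 µM (NPC, 8-point) in primary screens, 11-point in follow-ups.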

Measured: Potency

Nucleoprotein (Lymphocytic choriomeningitis virus (strain Armstrong)), sequence (P09992 whole entry, looked up): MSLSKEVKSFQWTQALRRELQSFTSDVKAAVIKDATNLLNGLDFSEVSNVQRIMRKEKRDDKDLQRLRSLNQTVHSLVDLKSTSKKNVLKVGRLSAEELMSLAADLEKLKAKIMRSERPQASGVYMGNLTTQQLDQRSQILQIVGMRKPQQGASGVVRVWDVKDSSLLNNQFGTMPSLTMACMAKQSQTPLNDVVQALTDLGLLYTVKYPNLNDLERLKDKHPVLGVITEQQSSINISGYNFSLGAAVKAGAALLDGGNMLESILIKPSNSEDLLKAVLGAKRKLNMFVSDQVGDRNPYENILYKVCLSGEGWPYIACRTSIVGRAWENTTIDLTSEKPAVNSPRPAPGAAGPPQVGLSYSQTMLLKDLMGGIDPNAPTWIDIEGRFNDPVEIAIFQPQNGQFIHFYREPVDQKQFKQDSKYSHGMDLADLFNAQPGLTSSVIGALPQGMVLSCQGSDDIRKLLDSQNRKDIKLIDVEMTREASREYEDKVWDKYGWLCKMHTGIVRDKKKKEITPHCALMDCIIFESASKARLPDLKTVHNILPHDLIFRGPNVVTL
T1 sequence (P78324 whole entry, looked up): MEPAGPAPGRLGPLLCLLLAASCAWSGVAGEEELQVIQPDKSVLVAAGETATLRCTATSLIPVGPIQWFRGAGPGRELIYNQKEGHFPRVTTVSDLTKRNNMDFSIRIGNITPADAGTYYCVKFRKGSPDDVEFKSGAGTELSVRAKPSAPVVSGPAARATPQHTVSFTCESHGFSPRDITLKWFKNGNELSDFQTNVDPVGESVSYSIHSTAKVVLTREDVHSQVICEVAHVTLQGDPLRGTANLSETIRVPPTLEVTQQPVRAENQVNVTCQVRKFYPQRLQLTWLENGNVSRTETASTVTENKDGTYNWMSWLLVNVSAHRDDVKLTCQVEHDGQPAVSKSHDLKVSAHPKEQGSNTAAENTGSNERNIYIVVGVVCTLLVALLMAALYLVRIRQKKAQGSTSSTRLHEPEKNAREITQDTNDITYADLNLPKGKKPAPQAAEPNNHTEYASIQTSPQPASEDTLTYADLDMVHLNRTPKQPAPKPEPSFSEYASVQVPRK
T1 sequence (Q08722 whole entry, looked up): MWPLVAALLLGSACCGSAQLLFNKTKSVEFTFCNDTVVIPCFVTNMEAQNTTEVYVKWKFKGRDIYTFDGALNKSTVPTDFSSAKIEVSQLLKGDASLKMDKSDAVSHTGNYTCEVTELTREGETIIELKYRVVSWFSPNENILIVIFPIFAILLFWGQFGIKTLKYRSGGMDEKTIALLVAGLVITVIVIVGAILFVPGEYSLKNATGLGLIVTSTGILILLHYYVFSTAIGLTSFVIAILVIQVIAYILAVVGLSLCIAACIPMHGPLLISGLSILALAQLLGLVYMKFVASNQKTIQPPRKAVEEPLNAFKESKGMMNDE
Atrial natriuretic peptide receptor 2 (Homo sapiens), sequence (P20594 whole entry, looked up): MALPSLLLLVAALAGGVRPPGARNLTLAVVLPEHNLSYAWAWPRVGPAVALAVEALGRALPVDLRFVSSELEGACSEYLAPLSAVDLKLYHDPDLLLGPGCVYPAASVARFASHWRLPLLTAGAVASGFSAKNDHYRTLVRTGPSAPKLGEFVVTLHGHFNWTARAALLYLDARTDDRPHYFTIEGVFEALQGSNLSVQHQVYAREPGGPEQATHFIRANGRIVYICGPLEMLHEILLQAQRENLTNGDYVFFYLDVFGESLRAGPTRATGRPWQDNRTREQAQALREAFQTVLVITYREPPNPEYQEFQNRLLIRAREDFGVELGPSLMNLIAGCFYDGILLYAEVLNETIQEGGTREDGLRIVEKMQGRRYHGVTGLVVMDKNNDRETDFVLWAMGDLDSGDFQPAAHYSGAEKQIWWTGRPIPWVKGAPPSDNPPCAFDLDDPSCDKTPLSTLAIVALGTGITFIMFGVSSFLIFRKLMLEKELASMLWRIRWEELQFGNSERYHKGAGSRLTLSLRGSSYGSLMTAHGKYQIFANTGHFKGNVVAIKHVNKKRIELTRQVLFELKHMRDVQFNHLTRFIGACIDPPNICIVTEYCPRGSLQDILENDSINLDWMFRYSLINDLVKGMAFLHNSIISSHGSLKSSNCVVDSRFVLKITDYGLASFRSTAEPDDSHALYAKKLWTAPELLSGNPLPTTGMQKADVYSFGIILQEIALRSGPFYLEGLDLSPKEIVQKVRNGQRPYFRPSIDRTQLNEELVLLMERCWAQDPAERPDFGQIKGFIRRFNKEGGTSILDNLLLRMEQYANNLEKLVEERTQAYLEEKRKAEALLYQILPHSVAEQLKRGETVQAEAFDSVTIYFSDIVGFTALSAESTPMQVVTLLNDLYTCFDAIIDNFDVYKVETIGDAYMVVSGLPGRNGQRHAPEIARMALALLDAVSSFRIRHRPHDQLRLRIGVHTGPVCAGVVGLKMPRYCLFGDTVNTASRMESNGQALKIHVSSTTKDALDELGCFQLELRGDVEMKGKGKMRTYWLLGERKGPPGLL
Parathyroid hormone/parathyroid hormone-related peptide receptor (Homo sapiens), sequence (Q03431 whole entry, looked up): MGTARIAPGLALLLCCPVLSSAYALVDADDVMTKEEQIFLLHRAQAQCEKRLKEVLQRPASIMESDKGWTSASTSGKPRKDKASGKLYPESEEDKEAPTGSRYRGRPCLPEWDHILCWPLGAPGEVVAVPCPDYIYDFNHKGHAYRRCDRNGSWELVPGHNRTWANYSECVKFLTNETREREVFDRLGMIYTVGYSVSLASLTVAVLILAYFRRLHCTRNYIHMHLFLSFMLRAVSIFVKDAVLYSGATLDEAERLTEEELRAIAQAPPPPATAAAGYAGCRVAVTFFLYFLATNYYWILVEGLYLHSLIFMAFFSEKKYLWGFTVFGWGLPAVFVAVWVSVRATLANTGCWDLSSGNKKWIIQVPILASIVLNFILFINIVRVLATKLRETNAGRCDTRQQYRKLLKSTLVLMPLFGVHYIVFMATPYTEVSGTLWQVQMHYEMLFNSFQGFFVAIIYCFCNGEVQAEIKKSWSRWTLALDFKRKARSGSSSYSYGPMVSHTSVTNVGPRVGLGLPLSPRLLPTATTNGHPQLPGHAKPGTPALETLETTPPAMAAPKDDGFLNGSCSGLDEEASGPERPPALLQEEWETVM
Atrial natriuretic peptide receptor 1 (Homo sapiens), sequence (P16066 whole entry, looked up): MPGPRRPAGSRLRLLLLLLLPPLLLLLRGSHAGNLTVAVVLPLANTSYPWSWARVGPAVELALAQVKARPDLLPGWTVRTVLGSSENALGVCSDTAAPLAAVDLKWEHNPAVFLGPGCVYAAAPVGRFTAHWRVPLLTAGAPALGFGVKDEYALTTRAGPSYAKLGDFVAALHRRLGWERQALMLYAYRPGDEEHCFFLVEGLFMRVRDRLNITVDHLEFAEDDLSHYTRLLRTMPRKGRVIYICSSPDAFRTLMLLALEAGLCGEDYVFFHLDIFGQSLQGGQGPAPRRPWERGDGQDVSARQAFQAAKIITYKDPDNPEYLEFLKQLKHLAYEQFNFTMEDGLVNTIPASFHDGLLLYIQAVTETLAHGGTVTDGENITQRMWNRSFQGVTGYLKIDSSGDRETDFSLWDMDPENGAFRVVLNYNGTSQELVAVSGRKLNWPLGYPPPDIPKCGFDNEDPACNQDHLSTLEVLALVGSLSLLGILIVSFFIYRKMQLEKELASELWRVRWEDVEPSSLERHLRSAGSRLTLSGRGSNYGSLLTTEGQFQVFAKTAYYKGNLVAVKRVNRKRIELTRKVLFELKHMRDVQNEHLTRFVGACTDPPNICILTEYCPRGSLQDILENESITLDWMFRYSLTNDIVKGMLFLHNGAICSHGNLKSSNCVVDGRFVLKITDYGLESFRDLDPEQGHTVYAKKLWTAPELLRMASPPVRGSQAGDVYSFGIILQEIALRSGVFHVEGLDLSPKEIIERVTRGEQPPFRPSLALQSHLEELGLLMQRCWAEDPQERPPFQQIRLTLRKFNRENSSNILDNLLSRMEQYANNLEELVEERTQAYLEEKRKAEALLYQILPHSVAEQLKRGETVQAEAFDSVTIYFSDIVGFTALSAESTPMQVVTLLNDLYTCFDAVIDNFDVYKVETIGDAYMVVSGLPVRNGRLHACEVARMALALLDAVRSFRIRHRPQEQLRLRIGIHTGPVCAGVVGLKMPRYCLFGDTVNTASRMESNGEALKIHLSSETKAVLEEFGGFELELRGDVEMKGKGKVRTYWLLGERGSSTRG

CC(C(O)c1ccccc1)N(C)C/C=C/c1ccccc1 (stereo unspecified)
not listed: [13] | [14] | [15] | [16] | [17] | [18] | [19] | [20]
inactive: all other assays above

O=C(O)c1nn(Cc2ccc(Cl)cc2Cl)c2ccccc12
inactive: all assays above

NCc1cccnc1
not listed: [13] | [14] | [15] | [16] | [17] | [18] | [19] | [20]
inactive: all other assays above

OC(O)C(Cl)(Cl)Cl
not listed: [13] | [14] | [15] | [16] | [17] | [18] | [19]
inactive: all other assays above

O=C(O)CCCCCCNC1c2ccccc2CCc2ccccc21
not listed: [13] | [14] | [15] | [16] | [17] | [18] | [19]
inactive: all other assays above

C[C@]12CC[C@H]3[C@@H](CCC4=CC(=O)CC[C@@]43C)[C@@H]1CC[C@@H]2C(=O)O
not listed: [13] | [14] | [15] | [16] | [17] | [18] | [19]
inactive: all other assays above

CC(Cc1ccccc1)NCCCCl (stereo unspecified)
not listed: [13] | [14] | [15] | [16] | [17] | [18] | [19]
inactive: all other assays above

O=C(CCCN1CCC(n2c(=O)[nH]c3ccccc32)CC1)c1ccc(F)cc1
not listed: [13] | [14] | [15] | [16] | [17] | [18] | [19] | [20]
inactive: all other assays above

ClCCCN1CCN(c2cccc(Cl)c2)CC1
not listed: [13] | [14] | [15] | [16] | [17] | [18] | [19] | [20]
inactive: all other assays above

COCC(=O)N(c1c(C)cccc1C)C(C)C(=O)OC (stereo unspecified)
not listed: [13] | [14] | [15] | [16] | [17] | [18] | [19] | [20]
inactive: all other assays above

CCCC[N+]1(C)[C@@H]2CC(OC(=O)[C@H](CO)c3ccccc3)C[C@H]1[C@@H]1O[C@@H]12 (stereo partly specified)
not listed: [13] | [14] | [15] | [16] | [17] | [18] | [19] | [20]
inactive: all other assays above

c1cc2c(c(N3CCNCC3)c1)OCCO2
not listed: [13] | [14] | [15] | [16] | [17] | [18] | [19] | [20]
inactive: all other assays above

CCC(=O)OC1(c2ccccc2)CCN(C)CC1
not listed: [13] | [14] | [15] | [16] | [17] | [18] | [19]
inactive: all other assays above

CCOC(=O)NC(O)C(Cl)(Cl)Cl (stereo unspecified)
not listed: [13] | [14] | [15] | [16] | [17] | [18] | [19]
inactive: all other assays above

OC(c1ccccc1)(c1ccccc1)C1CCNCC1
not listed: [13] | [14] | [15] | [16] | [17] | [18] | [19]
inactive: all other assays above

Cc1c(Cl)c(=O)oc2cc(OP(=O)(OCCCl)OCCCl)ccc12
not listed: [13] | [14] | [15] | [16] | [17] | [18] | [19] | [20]
inactive: all other assays above

Cc1cccc(Cc2cnc[nH]2)c1C
not listed: [13] | [14] | [15] | [16] | [17] | [18] | [19]
inactive: all other assays above

C[C@]12CC[C@H](O)CC1=CC[C@@H]1[C@@H]2CC[C@]2(C)C(=O)CC[C@@H]12
not listed: [13] | [14] | [15] | [16] | [17] | [18] | [19]
inactive: all other assays above

Cc1nnc2n1-c1sc(CCC(=O)N3CCOCC3)cc1C(c1ccccc1Cl)=NC2
not listed: [13] | [14] | [15] | [16] | [17] | [18] | [19]
inactive: all other assays above

— PubChem BioAssay (NCATS)
